From PubChem BioAssay (NCI)
About 79,000 compounds went through this panel and 15% of them were active in at least one assay; those are over-represented in the sample as a whole. Values without a mark were called inactive. Calls of active or inactive are those of the source. Cut-off read from the data, not from the text of the source: active = growth inhibition above about 70%; inactive = the rest.

Experiment: NCI Yeast Anticancer Drug Screen. Data for the rad14 strain (AID 159);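 note: 0% = growth of vehicle-treated control cultures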
Conditions: S. cerevisiae rad14 strain growth inhibition; at 100.0 µM; active compounds read high
Outline: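 Compound-treated yeast with a defined DNA-repair lesion; growth inhibition normalised to vehicle-treated cultures.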

Row | Compound | growth inhibition
1 | Cc1cccc2c(C(O)CBr)cc(-c3ccc(Cl)cc3)nc12 (stereo not given) | 88% (active)
2 | CN(C)C[C@H]1CC[C@@H](CN(C)C)C1=O | 52%
3 | CC1=C(SCCO)C(=O)c2ccccc2C1=O | 20%
4 | COC(=O)CCNc1c2ccccc2nc2cccc([N+](=O)[O-])c12 | 99% (active)
5 | CC(/C=C/c1ccc2c(c1)OCO2)[N+](=O)[O-] (stereo not given) | 100% (active)
6 | COC(=O)C1=C(C)NC(C)=C(C(=O)OCCCN2CCC(c3ccccc3)(c3ccccc3)CC2)C1c1cccc([N+](=O)[O-])c1 (stereo not given) | 89% (active)
7 | CCOC(=O)c1cnc2c(C(F)(F)F)cccc2c1N=[N+]=[N-] | 98% (active)
8 | O=[N+]([O-])c1cc2no[n+]([O-])c2cc1N1CCCCC1 | 98% (active)
9 | COC(=O)c1ccc(NCC2=CC(=O)C=CC2=O)cc1O | 92% (active)
10 | CCCCCCCCNC(=O)C1=C(C)NC(C)=C(C(=O)NCCCCCCCC)C1 | 11%
11 | S=C(Nc1ccc(Cl)c(Cl)c1)SCc1ccc2c(c1)OCO2 | 96% (active)
12 | O=S(=O)(CCCl)c1ccccc1Cl | 99% (active)
13 | Nc1ccccc1CC(O)C(=O)O (stereo not given) | 97% (active)
14 | CN(C)c1ccc(Sc2ccc3nc(N)nc(N)c3c2)cc1 | 5%
15 | CC(C)C1=CCC2C(=C1)CCC1C(C)(C(=O)O)CCCC21C (stereo not given) (tested in a mixture with another compound) | 97% (active)
16 | Cc1ccc(S(=O)(=O)Oc2cc(Cl)c(Cl)cc2Cl)cc1 | 2%
17 | CSC(=S)Nc1cc(C)ccn1 | 75% (active)
18 | CC(C)c1cc(C(C)C)c(O)c(C([O-])[O-])c1.CC(C)c1cc(C(C)C)c(O)c(C([O-])[O-])c1.CC(C)c1cc(C(C)C)c(O)c(C([OH2+])[OH2+])c1.CC(C)c1cc(C(C)C)c(O)c(C([OH2+])[OH2+])c1.[Cu+2].[Cu+2].[OH3+].[OH3+] | 93% (active)
19 | Cc1cc(I)ccc1N | 92% (active)
20 | CC(Br)C(=O)c1ccc2cc(Br)c3ccccc3c2c1 (stereo not given) | 17%

Row | Compound | growth inhibition
21 | O=C(Nc1ccccc1)OCCc1ccc(Cl)c(Cl)c1 | 53%
22 | O=Cc1cccc2ccc3ccccc3c12 | 99% (active)
23 | O=[N+]([O-])CC(SCc1ccccc1)c1ccc2c(c1)OCO2 (stereo not given) | 97% (active)
24 | CC1(Cl)CC(O)C2(CC1Br)C1(C)OC1C1OC1(Br)C2(C)C (stereo not given) | 97% (active)
25 | Cc1cc(O)cc(O)c1N=Nc1ccc([N+](=O)[O-])cc1 | 61%
26 | CCCCCCCCCCCCCC[N+](C)(CC(=O)[O-])Cc1ccccc1 (stereo not given) | 99% (active)
27 | CC1=NN(c2cccc(Cl)c2)C(=O)C1 | 36%
28 | CC(=O)OCc1ccc(O)c(C=O)c1 | 81% (active)
29 | Cc1ccc2ccc3cccc4ccc1c2c34 | 23%
30 | Cc1nc(-[n+]2nc(-c3ccncc3)nn2-c2ccccc2)sc1C | 1%
31 | C(CCSC1=NCCN1)CSC1=NCCN1 (tested in a mixture with another compound) | 99% (active)
32 | CCCCCCCCCCC(=O)Cl | 88% (active)
33 | COC1C=COC2(C)Oc3c(C)c(O)c4c(c3C2=O)/C(=N/C2CCC(O)OC2C)C=C(NC(=O)/C(C)=C\C(=O)C2CC2C(O)C(C)C(O)C(C)C(OC(C)=O)C1C)C4=O (stereo not given) | 87% (active)
34 | S=c1[nH]nc(Nc2ccc(Cl)cc2)s1 | 96% (active)
35 | O=C1CSC(/C=C/c2ccccc2)N1c1ccc(-c2ccc(-n3c(-c4ccccc4)nc4ccccc4c3=O)cc2)cc1 (stereo not given) | 79% (active)
36 | O=C1C=CC(=O)N1c1ccc2c(c1)Cc1cc(NC(=O)C(F)(F)F)ccc1-2 | 83% (active)
37 | Brc1ccc(-c2cc3c(cc2C2SCCS2)OCO3)cc1 | 25%
38 | Oc1ccc2ccccc2c1C(c1ccc(Cl)cc1)c1c(O)ccc2ccccc12 | 84% (active)
39 | C[CH2][Sn]([CH2]C)([O]C(=O)C(OC(C)=O)c1ccccc1)[O]C(=O)C(OC(C)=O)c1ccccc1 (stereo not given) | 57%
40 | Cc1ccc2ccc(O)cc2c1 | 56%
